Data on ten compounds can be found in PubChem BioAssay.

The nature of experiment [1]: binders of probe aFSTL3 on microarray, primary screen, stem cell growth factor project, biochemical, small-molecule microarray, fluorescence 635/667 (AID 1064).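 Further: measures binding of the biotinylated anti-FSTL3 antibody to printed compounds.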 The settings on record: higher = more signal.
The nature of experiment [2]: binders from COS7 lysate, DM2A8 probe, primary screen, torsin A project, cell lysate, small-molecule microarray, fluorescence 635/667 (AID 1065). The settings on record: higher = more signal, COS7 lysate expressing mutant human TOR1A.
Experiment [3] can be described thus: binders of probe aFGF2 on microarray, primary screen, stem cell growth factor project, biochemical, small-molecule microarray, fluorescence 635/667 (AID 1067).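 Further: measures binding of biotinylated aFGF2 protein to printed compounds on slides; z-score merges feature fluorescence and signal-to-noise across triplicate slides.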 The settings on record: higher = more signal.
A short description of experiment [4]: binders of probe aFGF10 on microarray, primary screen, stem cell growth factor project, biochemical, small-molecule microarray, fluorescence 635/667 (AID 1071).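 Further: score merges 667 nm spot intensity and signal to noise from triplicate slides.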 As to conditions: higher = more signal.
Experiment [5] has as its target Neurogenic locus notch homolog protein 2 (Homo sapiens) (UniProt Q04721). The experiment is described as follows: Notch2 binders on small-molecule microarrays, primary screen, biochemical, small-molecule microarray, 635 nm fluorescence, stem cell growth factors (AID 1073). As to conditions: Notch2 binding, higher = more signal.
For experiment [6], the target named is Pro-neuregulin-1, membrane-bound isoform (Homo sapiens) (UniProt Q02297). Kind of experiment: NRG1 binders on small-molecule microarrays, primary screen, psychiatric disease protein project, biochemical, small-molecule microarray, fluorescence 635/667 (AID 1075).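 Further: score combines 667 nm spot fluorescence with signal to noise.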 The settings on record: NRG1 binding, 635 nm fluorescence, higher = more signal.
The subject of experiment [7] is Neuregulin-1 EGF-like domain. The experiment is described as follows: binders of neuregulin-1 EGF-like domain, primary screen, biochemical, small-molecule microarray, 635 nm fluorescence (AID 1081).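 Further: binding of the protein to compounds printed on small-molecule microarray slides.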 As to conditions: small-molecule microarray binding, higher = more signal.
A short description of experiment [8]: FRG1 promoter luciferase signal modulators, primary screen, FRG1 inhibition for FSHD, cell-based, C2C12 myotubes, firefly/Renilla luciferase, luminescence (AID 1084). As to conditions: higher = more signal, called active from +8 up or from −8 down.
Experiment [9] can be described thus: binders of probe aFST on microarray, primary screen, stem cell growth factor project, biochemical, small-molecule microarray, fluorescence 635/667 (AID 1086).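 Further: score merges 667 nm fluorescence with signal-to-noise of each printed compound spot.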 As to conditions: higher = more signal.
The nature of experiment [10]: binders of probe aHhip on microarray, primary screen, stem cell growth factor project, biochemical, small-molecule microarray, fluorescence 635/667 (AID 1087).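 Further: score merges spot fluorescence at 667nm with spot signal to noise ratio.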 As to conditions: higher = more signal.
For experiment [11], the system named is PRMT1 (protein arginine N-methyltransferase 1). The experiment is described as follows: PRMT1 binders on small-molecule microarrays, primary screen, biochemical, small-molecule microarray, 635 nm fluorescence (AID 1088).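 Further: binding of Prmt1 protein to compounds spotted on small-molecule microarray slides.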 The settings on record: small-molecule microarray binding, higher = more signal.
Experiment [12] can be described thus: yeast growth modulation, basal conditions, primary screen, YJM789 clinical isolate, OD600, 24 h (AID 1089).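 Further: growth of clinical yeast isolate S. cerevisiae YJM 789 seeded 1000 cells per well.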 As to conditions: S. cerevisiae YJM789 growth, higher = more signal, called active from +8 up or from −8 down.
Experiment [13] can be described thus: fission yeast growth modulation, primary screen, strain 972, OD600, 24 h, no modulator (AID 1090).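 Further: basal condition with compound alone and no growth modifier present.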 As to conditions: S. pombe 972 growth, higher = more signal, called active from +8 up or from −8 down.
A short description of experiment [14]: S. cerevisiae growth modulation with rapamycin, primary screen, strain BY4716, OD600, 96 h (AID 1091). The settings on record: higher = more signal, called active from +8 up or from −8 down.
For experiment [15], the target named is Torsin-1A-interacting protein 2 (Homo sapiens) (UniProt Q8NFQ8). Kind of experiment: LULL1 binders on small-molecule microarray, primary screen, cell lysate, human LULL1 lysate, 635/667 nm fluorescence (AID 1092).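 Further: probe is lysate of COS7 cells overexpressing human LULL1; score merges per-feature 667 nm fluorescence with signal-to-noise.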 The settings on record: hLULL1 lysate binding, 635 nm fluorescence, higher = more signal.
The nature of experiment [16]: E. coli growth modulation, two-sided OD650, primary screen, E. coli filamentation project, strain DRC41, 24 h (AID 1093).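 Further: MC1000 strain lacking acrAB efflux and sulA so SOS filamentation is blocked.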 The settings on record: OD650, 24 h, higher = more signal, called active from +8 up or from −8 down.
Experiment [17] in a line: small-molecule microarray binders of probe aLefty2, primary screen, biochemical, biotinylated probe, 635/667 nm fluorescence (AID 1094).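 Further: score merges spot fluorescence near 667 nm with spot signal-to-noise ratio.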 As to conditions: higher = more signal.
Experiment [18] in a line: Cryptococcus neoformans growth inhibition, dose response, Alamar Blue, cherry-picks (AID 686998;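 active means falling signal with fitted half-maximal potency no higher than twice the top valid tested dose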). A general note: Alamar Blue is a resazurin reagent that responds to reducing activity.
A short description of experiment [19]: inducers of Cryptococcus neoformans cell lysis, dose response, AK release luminescence, cherry-picks (AID 687000).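 Further: luminescent detection of adenylate kinase leaking from lysed yeast; 0% = median neutral control signal and 100% = double that signal.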
Experiment [20] is described as follows: HepG2 cell cytotoxicity, dose response, cytotoxicity control, cherry-picks, set 2 (AID 687002;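 active means a dose-response fit showing signal loss, with half-maximal concentration no higher than twice the top tested dose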).

For part of these data: Results with a measured potency or affinity are listed apart. Results filed as inconclusive are left out. The source made the active and inactive calls.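 How the source made its calls, unless noted: active means fitted dose curve reaches 40% lysis signal rise at or below the highest valid concentration tested for that sample; inconclusive means flat fit between 30% and 70%, or poor curve fit; inactive means signal falls, stays flat within 30%, or no crossing.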

Chain of Pro-neuregulin-1, membrane-bound isoform (Homo sapiens) (Q02297 whole entry, looked up, the tested form may be a part, canonical isoform): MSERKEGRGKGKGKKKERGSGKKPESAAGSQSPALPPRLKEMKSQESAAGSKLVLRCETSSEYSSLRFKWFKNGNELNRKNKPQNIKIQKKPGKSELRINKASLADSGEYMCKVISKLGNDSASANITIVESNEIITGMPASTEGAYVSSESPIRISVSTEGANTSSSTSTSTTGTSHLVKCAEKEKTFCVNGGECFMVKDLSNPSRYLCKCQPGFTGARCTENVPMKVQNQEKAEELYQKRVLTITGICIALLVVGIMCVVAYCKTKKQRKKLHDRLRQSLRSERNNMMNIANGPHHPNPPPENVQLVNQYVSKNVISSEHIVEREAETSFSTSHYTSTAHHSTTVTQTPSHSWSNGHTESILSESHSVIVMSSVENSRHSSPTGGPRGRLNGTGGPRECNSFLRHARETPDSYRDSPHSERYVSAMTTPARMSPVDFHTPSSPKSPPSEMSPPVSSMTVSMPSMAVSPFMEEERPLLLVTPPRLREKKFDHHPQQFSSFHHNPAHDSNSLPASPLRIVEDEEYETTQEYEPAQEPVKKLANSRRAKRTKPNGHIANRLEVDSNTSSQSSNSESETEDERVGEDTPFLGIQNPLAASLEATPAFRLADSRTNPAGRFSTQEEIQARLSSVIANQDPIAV
Chain of Torsin-1A-interacting protein 2 (Homo sapiens) (Q8NFQ8 whole entry, looked up): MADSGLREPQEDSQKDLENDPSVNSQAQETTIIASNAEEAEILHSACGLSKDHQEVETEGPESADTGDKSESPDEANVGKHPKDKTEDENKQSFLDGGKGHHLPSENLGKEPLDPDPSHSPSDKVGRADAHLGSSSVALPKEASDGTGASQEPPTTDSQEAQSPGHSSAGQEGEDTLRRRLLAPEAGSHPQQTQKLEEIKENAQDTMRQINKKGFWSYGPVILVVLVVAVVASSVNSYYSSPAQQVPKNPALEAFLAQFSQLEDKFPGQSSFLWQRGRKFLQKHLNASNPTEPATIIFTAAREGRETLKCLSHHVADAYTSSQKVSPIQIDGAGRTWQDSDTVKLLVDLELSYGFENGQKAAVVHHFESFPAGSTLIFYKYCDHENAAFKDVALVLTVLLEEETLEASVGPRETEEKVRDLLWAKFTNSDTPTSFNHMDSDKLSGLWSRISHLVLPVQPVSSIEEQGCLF
Chain of Neurogenic locus notch homolog protein 2 (Homo sapiens) (Q04721 whole entry, looked up, canonical isoform): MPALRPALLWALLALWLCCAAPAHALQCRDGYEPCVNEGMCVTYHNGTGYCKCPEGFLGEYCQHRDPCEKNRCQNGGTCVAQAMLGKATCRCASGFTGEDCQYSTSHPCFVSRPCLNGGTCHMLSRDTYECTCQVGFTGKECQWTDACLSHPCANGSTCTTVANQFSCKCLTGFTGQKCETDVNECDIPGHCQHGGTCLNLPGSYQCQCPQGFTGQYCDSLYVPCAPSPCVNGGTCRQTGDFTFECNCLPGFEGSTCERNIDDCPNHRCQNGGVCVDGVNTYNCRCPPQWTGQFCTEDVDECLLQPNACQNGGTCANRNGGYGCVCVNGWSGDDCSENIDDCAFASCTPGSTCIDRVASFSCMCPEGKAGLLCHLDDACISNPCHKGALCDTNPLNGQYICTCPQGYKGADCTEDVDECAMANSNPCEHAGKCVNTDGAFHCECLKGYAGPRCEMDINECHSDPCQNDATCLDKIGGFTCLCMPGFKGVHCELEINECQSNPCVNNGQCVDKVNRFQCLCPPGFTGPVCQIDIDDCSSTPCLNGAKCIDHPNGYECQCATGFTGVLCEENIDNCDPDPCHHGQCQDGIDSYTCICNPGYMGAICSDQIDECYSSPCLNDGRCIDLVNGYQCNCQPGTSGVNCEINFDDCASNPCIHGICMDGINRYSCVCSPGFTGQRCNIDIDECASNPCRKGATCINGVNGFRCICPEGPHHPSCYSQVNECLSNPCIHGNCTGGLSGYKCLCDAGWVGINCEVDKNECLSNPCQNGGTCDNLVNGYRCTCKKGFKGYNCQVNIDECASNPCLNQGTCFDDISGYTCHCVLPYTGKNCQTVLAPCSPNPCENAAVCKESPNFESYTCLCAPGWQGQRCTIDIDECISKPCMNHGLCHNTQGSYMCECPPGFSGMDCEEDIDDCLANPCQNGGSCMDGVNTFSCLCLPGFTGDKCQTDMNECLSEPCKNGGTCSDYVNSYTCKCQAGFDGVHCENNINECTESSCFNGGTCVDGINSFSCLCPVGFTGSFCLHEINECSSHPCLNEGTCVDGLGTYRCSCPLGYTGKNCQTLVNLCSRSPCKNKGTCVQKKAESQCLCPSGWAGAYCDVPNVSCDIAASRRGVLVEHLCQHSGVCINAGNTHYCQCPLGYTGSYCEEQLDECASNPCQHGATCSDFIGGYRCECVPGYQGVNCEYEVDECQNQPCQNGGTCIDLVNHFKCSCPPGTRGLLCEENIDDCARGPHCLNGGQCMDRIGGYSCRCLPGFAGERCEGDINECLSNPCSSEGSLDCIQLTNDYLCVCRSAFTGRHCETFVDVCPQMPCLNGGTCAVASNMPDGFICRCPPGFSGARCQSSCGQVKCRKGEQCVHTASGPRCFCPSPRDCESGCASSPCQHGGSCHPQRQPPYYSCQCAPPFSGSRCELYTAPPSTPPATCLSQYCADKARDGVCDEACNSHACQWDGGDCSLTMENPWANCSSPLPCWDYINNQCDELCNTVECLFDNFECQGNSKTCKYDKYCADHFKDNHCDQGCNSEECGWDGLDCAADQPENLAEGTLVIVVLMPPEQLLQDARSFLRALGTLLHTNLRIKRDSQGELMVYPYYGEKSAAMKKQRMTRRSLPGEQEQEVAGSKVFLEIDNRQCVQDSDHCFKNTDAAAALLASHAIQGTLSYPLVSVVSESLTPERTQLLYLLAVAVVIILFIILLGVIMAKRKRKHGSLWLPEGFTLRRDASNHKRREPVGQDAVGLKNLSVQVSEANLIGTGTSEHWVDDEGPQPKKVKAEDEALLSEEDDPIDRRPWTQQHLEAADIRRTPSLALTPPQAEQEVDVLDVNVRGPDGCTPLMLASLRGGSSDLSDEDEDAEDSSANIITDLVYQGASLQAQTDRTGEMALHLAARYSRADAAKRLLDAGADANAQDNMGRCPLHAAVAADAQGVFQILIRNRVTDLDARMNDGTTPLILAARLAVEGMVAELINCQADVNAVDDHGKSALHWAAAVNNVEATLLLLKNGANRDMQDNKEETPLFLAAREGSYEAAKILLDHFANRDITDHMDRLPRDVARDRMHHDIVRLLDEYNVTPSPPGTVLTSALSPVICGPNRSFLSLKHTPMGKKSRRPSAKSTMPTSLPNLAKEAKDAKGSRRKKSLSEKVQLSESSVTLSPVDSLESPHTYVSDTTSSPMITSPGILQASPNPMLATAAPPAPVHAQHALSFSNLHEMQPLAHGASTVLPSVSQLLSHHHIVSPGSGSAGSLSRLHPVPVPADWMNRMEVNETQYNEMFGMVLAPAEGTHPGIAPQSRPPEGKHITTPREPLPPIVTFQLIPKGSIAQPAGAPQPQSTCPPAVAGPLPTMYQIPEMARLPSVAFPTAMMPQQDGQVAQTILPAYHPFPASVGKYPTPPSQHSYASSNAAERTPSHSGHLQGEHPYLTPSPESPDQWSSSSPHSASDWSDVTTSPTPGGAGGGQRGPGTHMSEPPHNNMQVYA

Regarding `C=CCOC(=O)[C@H]1[C@@H]2C(=O)O[C@@H](c3ccccc3)[C@@H](c3ccccc3)N2[C@@H](c2ccc(OCCOC(=O)[C@H]3C[C@H]4C(=O)N5CCC[C@H]5C(=O)N4[C@H]3c3cccc(OCCO)c3)cc2)[C@]12C(=O)Nc1ccccc12`, the composite z-score is -0.113 in experiment [1]; 0.984 in [2]; -0.147 in [3]; 0.363 in experiment [4]; 0.0945 in experiment [5]; 1.06 in experiment [6]. For the same compound, the composite z-score in [7] was 1.24; in [9], 0.406; in experiment [10] it was -0.182; in experiment [11], 1.53; in experiment [15] it was 2.04; in experiment [17], 0.103. Besides, the z-score was 0.176 (inactive) in [8]; 0.766 (inactive) in [12]; -0.347 (inactive) in experiment [13]; 2.43 (inactive) in experiment [14]; 1.83 (inactive) in experiment [16].

`COCCOC(=O)N1C(=O)[C@@]2(c3cc(C#CC4(O)CCCCCC4)ccc31)[C@H](C(=O)NC[C@H](O)c1ccccc1)[C@H]1C(=O)O[C@H](c3ccccc3)[C@H](c3ccccc3)N1[C@@H]2c1ccccc1OCCO`: the composite z-score in experiment [1] is -0.0213; in experiment [2], 0.621; in [3], -0.0628; in [4], 0.695; in experiment [5], 1.03; in experiment [6], 1.29. Moreover, the composite z-score in experiment [7] was found to be 1.23; in experiment [9], 0.627; in experiment [10], 0.0044; in experiment [11], 1.55; in experiment [15], 2.69; in [17], 0.101. Further, the z-score in experiment [8] is 0.153 (inactive); in experiment [12], 2.64 (inactive); in [13], 0.623 (inactive); in experiment [14] it was 6.84 (inactive); in experiment [16], 1.97 (inactive).

With `CC(=O)NCCCC[C@@H]1NC(=O)[C@@H]2C[C@H](C(=O)O)[C@H](c3cccc(OCCO)c3)N2C1=O`, the composite z-score in experiment [1] was -0.16; in experiment [2], 0.619; in experiment [3], -0.112; in experiment [4] it was 0.321; in experiment [5], 0.124; in experiment [6], 0.0677. Also, the composite z-score is 1.31 in experiment [7]; 0.199 in experiment [9]; -0.153 in [10]; 1.55 in experiment [11]; 0.654 in experiment [15]; -0.0846 in experiment [17]. Moreover, the z-score in experiment [8] was 0.356 (inactive); in experiment [12] it was 1.18 (inactive); in experiment [13], -0.201 (inactive); in experiment [14], 1.46 (inactive); in experiment [16], 0.809 (inactive).

For the compound `COc1ccc(C#Cc2ccc3c(c2)O[C@@H](CN(C)C(C)=O)[C@@H](C)CN([C@H](C)CO)S3(=O)=O)cc1`, the outcome in [18], in [19] and in [20] was inactive.

For `COC(=O)C1=CC(c2ccc(CO)cc2)=CC(c2cccs2)N(C)C=C1C(=O)OC` (stereo unspecified), the composite z-score was 1.13 in experiment [1]; 0.2 in experiment [2]; -0.0625 in experiment [3]; -0.0568 in [4]; -0.109 in [5]; 1.96 in experiment [6]. Moreover, the composite z-score was 1.29 in experiment [7]; 0.308 in [9]; -0.226 in experiment [10]; 0.853 in [11]; 2.88 in experiment [15]; 0.0094 in experiment [17]. Also, the z-score is 1.36 (inactive) in experiment [8]; -0.543 (inactive) in experiment [12]; -5.22 (inactive) in [13]; -0.424 (inactive) in experiment [14]; 0.637 (inactive) in experiment [16].

Regarding `COCCCNC(=O)[C@@]1(CCS(=O)(=O)c2ccccc2)N=C(c2ccc(OCCCO)cc2)O[C@H]1c1ccccc1CN=[N+]=[N-]`, the composite z-score in [1] worked out at 1.06; in experiment [2] it was 0.865; in experiment [3], 0.331; in [4], 1.12; in experiment [5], 1.25; in [6], 1.01. The composite z-score was determined as 1.22 in experiment [7]; 1.25 in experiment [9]; 0.0515 in experiment [10]; 1.54 in experiment [11]; 2.65 in [15]; 0.568 in experiment [17]. Moreover, the z-score is -0.891 (inactive) in experiment [8]; -1.61 (inactive) in experiment [12]; -1.21 (inactive) in experiment [13]; 0.468 (inactive) in experiment [14]; 2.4 (inactive) in experiment [16].

In the case of `COCCOC(=O)N1C(=O)[C@@]2(c3cc(C#CC4(O)CCCCCC4)ccc31)[C@H](c1ccccc1OCCO)N1[C@H](c3ccccc3)[C@H](c3ccccc3)OC(=O)[C@H]1[C@@H]2C(=O)Nc1nc2ccccc2s1`, the composite z-score in [1] is -0.172; in [2], 1.05; in experiment [3], 0.0359; in [4], 0.659; in [5], 1.11; in experiment [6], 0.41. Moreover, the composite z-score in experiment [7] was 1.26; in experiment [9] it was 0.325; in experiment [10], -0.121; in [11] it was 1.55; in experiment [15], 2.09; in experiment [17], 0.0498. Moreover, the z-score in [8] is 1.54 (inactive); in experiment [12], 2.04 (inactive); in experiment [13] it was -0.312 (inactive); in experiment [14], 3.94 (inactive); in experiment [16], 2.69 (inactive).

Regarding `COc1ccc([Si](C)(C)[C@H]2[C@H](CCO)O[C@@]3(C(=O)N(Cc4ccc(N5C(=O)c6cccc7cccc5c67)cc4)c4ccccc43)[C@@H]2C)cc1`, the composite z-score in [1] is 0.633; in [2], -0.213; in experiment [3] it was -0.0692; in [4] it was -0.397; in experiment [5] it was -0.831; in [6], 1.1. In addition, the composite z-score was 0.657 in experiment [7]; 0.025 in experiment [9]; -0.261 in experiment [10]; 0.126 in experiment [11]; 0.589 in [15]; -0.169 in experiment [17]. In addition, the z-score in experiment [8] is -4.45 (inactive); in experiment [12] it was 0.341 (inactive); in experiment [13], 0.472 (inactive); in experiment [14], 26 (active); in experiment [16] it was 2.02 (inactive).

Regarding `CC(C)C(CO)N1C(=O)[C@@H]2[C@H]3C(=O)OCC=C[C@H]3OC23C=CCN(Cc2ccccc2)C(=O)[C@@H]13` (stereo partly specified), the composite z-score is -0.302 in [1]; -0.438 in experiment [2]; -0.116 in [3]; -0.307 in [4]; -0.834 in experiment [5]; -0.72 in experiment [6]. Moreover, the composite z-score in experiment [7] was -0.386; in experiment [9] it was -0.361; in experiment [10] it was -0.0994; in [11], -0.462; in experiment [15], -1.04; in experiment [17] it was -0.238. For the same compound, the z-score in experiment [8] was -0.699 (inactive); in experiment [12] it was -0.899 (inactive); in [13], -0.742 (inactive); in [14], -1.06 (inactive); in experiment [16], 2.08 (inactive).

For `O=C(O)[C@H]1C[C@H]2C(=O)N[C@@H](Cc3ccccc3)C(=O)N2[C@H]1c1ccc(O)cc1`, the composite z-score in experiment [1] was 1.01; in [2] it was 0.419; in experiment [3], -0.0943; in experiment [4], -0.769; in [5], -1.42; in [6], 0.511. The composite z-score is 1.24 in [7]; 0.16 in experiment [9]; -0.136 in experiment [10]; 1.32 in experiment [11]; 2.54 in experiment [15]; -0.0572 in experiment [17]. Also, the z-score is 1.02 (inactive) in experiment [8]; -0.261 (inactive) in [12]; -0.784 (inactive) in experiment [13]; -0.322 (inactive) in [14]; 0.906 (inactive) in experiment [16].
